Test [1] deals with human Orphanin, Opioid Related Nociceptin Receptor 1 (ORL1), OPRL1 (gene 4987) (UniProt P41146). Kind of test: NVS_GPCR_hORL1: NovaScreen (NVS) G Protein-Coupled Receptor Assay for human Orphanin, Opioid Related Nociceptin Receptor 1 (ORL1) (AID 2283283). A digest of the protocol:
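Cell-free binding using HEK293-derived receptor protein: radioligand displacement measured by filter scintillation 1 hour after dosing. Primary testing at 25 uM in duplicate, followed by singleton concentration series up to 50 uM; DMSO served as negative control.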

Test [2] concerns the target mouse Cholecystokinin, CCK1 Receptor (CCKA), Cckar (gene 12425) (UniProt O08786). Kind of test: NVS_GPCR_mCCKAPeripheral: NovaScreen (NVS) G Protein-Coupled Receptor Assay for mouse Cholecystokinin, CCK1 Receptor (CCKA) (AID 2283285). A digest of the protocol:
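Chemicals were first screened in duplicate at 25 uM, with those meeting threshold (e.g., 30% inhibition) retested in singleton concentration series to 50 uM maximum. Binding of radioligand to mouse pancreatic membranes was read after 2 h by filtration and scintillation counting.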

Test [3] has as its target rat Serotonin, 5-Hydroxytryptamine Receptor 1 (5HT1), Non-Selective Binding, Htr1a (gene 24473) (UniProt P19327). Kind of test: NVS_GPCR_r5HT1_NonSelective: NovaScreen (NVS) G Protein-Coupled Receptor Assay for rat Serotonin, 5-Hydroxytryptamine Receptor 1 (5HT1), Non-Selective Binding (AID 2283286). A digest of the protocol: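 Binding of a radioligand to rat cortex membranes is read by filtration and scintillation counting after 1 h. Compounds were screened at 25 uM in duplicate. Actives were then titrated to a top of 50 uM. DMSO is the baseline.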

Test [4] concerns rabbit Platelet Activating Factor Receptor (PAF), gene 100354046. The test can be described thus: NVS_GPCR_rabPAF: NovaScreen (NVS) G Protein-Coupled Receptor Assay for rabbit Platelet Activating Factor Receptor (PAF) (AID 2283287). In a few lines:
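Rabbit platelet membrane preparation; radioligand displacement read by filter-based scintillation counting 1 h after dosing, loss of signal versus DMSO. Primary screen in duplicate at 25 uM, actives followed up in concentration series.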

The target of test [5] is rat Adrenergic, Alpha 1, Non-selective Receptor (Adra1), Adra1a (gene 29412) (UniProt P43140). Kind of test: NVS_GPCR_rAdra1_NonSelective: NovaScreen (NVS) G Protein-Coupled Receptor Assay for rat Adrenergic, Alpha 1, Non-selective Receptor (Adra1) (AID 2283289). A digest of the protocol:
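Chemicals first screened in duplicate at 25 uM, then actives tested in concentration series up to 50 uM. Binding measured as displacement of radioligand from rat forebrain membrane receptors, 1 h, filtration with scintillation readout; DMSO baseline.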

Test [6] has as its target human Opioid Receptor Mu (Opiate Mu), OPRM1 (gene 4988) (UniProt P35372). Kind of test: NVS_GPCR_hOpiate_mu: NovaScreen (NVS) G Protein-Coupled Receptor Assay for human Opioid Receptor Mu (Opiate Mu) (AID 2283290).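 Further: hits lower bound tracer signal versus DMSO meaning displacement of the ligand.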 A digest of the protocol: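 Here, radioligand binding to CHO-extracted receptor was measured after 2.5 h using filter-based scintillation detection. Initial single-concentration screening used 25 uM in duplicate with plate controls; confirmed actives went to concentration-response testing.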

Test [7] deals with guinea pig Bradykinin Receptor B2 (BK2), BDKRB2 (gene 100135486) (UniProt O70526). The test can be described thus: NVS_GPCR_gBK2: NovaScreen (NVS) G Protein-Coupled Receptor Assay for guinea pig Bradykinin Receptor B2 (BK2) (AID 2283292). In a few lines:
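Guinea pig ileum membrane preparation incubated 1 h with radioligand and test chemical; bound counts measured after filtration. Primary duplicate screening at 25 uM, then singleton concentration series with a 50 uM top dose; DMSO as baseline.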

Test [8] concerns the target mouse Cholecystokinin, CCK2 Receptor (CCKB), Cckbr (gene 12426) (UniProt P56481). Kind of test: NVS_GPCR_mCKKBCentral: NovaScreen (NVS) G Protein-Coupled Receptor Assay for mouse Cholecystokinin, CCK2 Receptor (CCKB) (AID 2283293). In a few lines:
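Mouse forebrain membrane preparation incubated 2 h with chemical and radioligand; bound radioactivity counted after filtration. Single-concentration duplicate screen at 25 uM, then concentration series to 50 uM max for hits, DMSO as baseline.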

For test [9], the target named is guinea pig Serotonin, 5-Hydroxytryptamine Receptor 4 (5HT4), HTR4 (gene 100135548) (UniProt O70528). Kind of test: NVS_GPCR_g5HT4: NovaScreen (NVS) G Protein-Coupled Receptor Assay for guinea pig Serotonin, 5-Hydroxytryptamine Receptor 4 (5HT4) (AID 2283294). In a few lines: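 Compounds first screened in duplicate at 25 uM, actives followed up in concentration series. Binding measured as displacement of specific radioligand from guinea pig striatal membranes, 1 h, filter-based scintillation read-out versus DMSO baseline.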

For test [10], the target named is rat Serotonin, 5-Hydroxytryptamine Receptor (5HT), Non-Selective Binding, Htr1a (gene 24473) (UniProt P19327). The test can be described thus: NVS_GPCR_r5HT_NonSelective: NovaScreen (NVS) G Protein-Coupled Receptor Assay for rat Serotonin, 5-Hydroxytryptamine Receptor (5HT), Non-Selective Binding (AID 2283295). In a few lines:
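Rat cortex membrane preparation incubated 1 h with radioligand and test chemical; bound radioactivity counted after filtration. Screening began in duplicate at 25 uM with concentration-series follow-up; fitting relative to DMSO.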

For test [11], the target named is rat Adrenergic, Alpha 1A Receptor (Adra1A), Adra1a (gene 29412) (UniProt P43140). Kind of test: NVS_GPCR_rAdra1A: NovaScreen (NVS) G Protein-Coupled Receptor Assay for rat Adrenergic, Alpha 1A Receptor (Adra1A) (AID 2283296). A digest of the protocol: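 Filter radiodetection after 1 h competitive binding on CEC-pretreated rat cortical membranes. Duplicate single-point screening at 25 uM; active chemicals retested across concentration series.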

For test [12], the system named is rat Adrenergic, Alpha 1B Receptor (Adra1B), gene 24173. Kind of test: NVS_GPCR_rAdra1B: NovaScreen (NVS) G Protein-Coupled Receptor Assay for rat Adrenergic, Alpha 1B Receptor (Adra1B) (AID 2283297). In a few lines:
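Filter-binding radioligand competition on membranes from rat liver, read after 1 h by scintillation counting. Single-concentration duplicate screen at 25 uM, followed by concentration-response on actives, normalised to DMSO.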

In test [13] the target is rat Adrenergic Receptor, Beta (Adrb), Non-selective Binding, Adrb1 (gene 24925) (UniProt P18090). The test can be described thus: NVS_GPCR_rAdrb_NonSelective: NovaScreen (NVS) G Protein-Coupled Receptor Assay for rat Adrenergic Receptor, Beta (Adrb), Non-selective Binding (AID 2283298). In a few lines:
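Rat cortical membranes incubated 1 h with beta-adrenergic radioligand and test chemical; bound ligand measured by filtration and scintillation counting. Screen at 25 uM duplicate, then concentration series with 50 uM maximum; loss of signal versus DMSO.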

The target of test [14] is rat Adrenergic Receptor, Alpha 2 (Adra2), Non-selective Binding, Adra2a (gene 25083) (UniProt P22909). The test can be described thus: NVS_GPCR_rAdra2_NonSelective: NovaScreen (NVS) G Protein-Coupled Receptor Assay for rat Adrenergic Receptor, Alpha 2 (Adra2), Non-selective Binding (AID 2283299). In a few lines:
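Filter-based scintillation counting of radioligand binding to rat cortical membrane receptors, measured 1.25 hours post-dosing; loss of signal versus DMSO indicates displacement. Initial single-concentration duplicate at 25 uM, then concentration series.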

Test [15] deals with rat Corticotropin Releasing Factor Receptor (CRF), Crhr1 (gene 58959) (UniProt P35353). Kind of test: NVS_GPCR_rCRF: NovaScreen (NVS) G Protein-Coupled Receptor Assay for rat Corticotropin Releasing Factor Receptor (CRF) (AID 2283300). A digest of the protocol:
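Single-concentration (25 uM, duplicate) radioligand binding on rat cortical membrane preparations, counted by scintillation after 2 h. Activity scored as signal loss relative to DMSO negative control.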

The target of test [16] is rat Histamine Receptor (H3), Hrh3 (gene 85268) (UniProt Q9QYN8). The test can be described thus: NVS_GPCR_rH3: NovaScreen (NVS) G Protein-Coupled Receptor Assay for rat Histamine Receptor (H3) (AID 2283303). In a few lines:
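Filter-binding radioligand competition on rat forebrain membranes, 1 h incubation; compounds screened at 25 µM in duplicate and followed in concentration series to 50 µM, loss of bound signal vs DMSO.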

Test [17] addresses Metabotropic glutamate receptor 1 (Rattus norvegicus) (UniProt P23385). Kind of test: NVS_GPCR_rmMGluR1: NovaScreen (NVS) G Protein-Coupled Receptor Assay for rat Glutamate Metabotropic Receptor 1 (MGluR1) (AID 2283305). A digest of the protocol:
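Binding to native receptor from rat cerebellum extract, measured as displacement of a radioligand (scintillation counting, filter separation) after 1 hour. Compounds tested at 25 uM in duplicate, then titrated to a 50 uM maximum.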

The target of the next test is Adra2b (gene 24174) (UniProt P19328). The test can be described thus: NVS_GPCR_rmAdra2B: NovaScreen (NVS) G Protein-Coupled Receptor Assay for hybird cells Adrenergic, Alpha 2B Receptor (Adra2B) (AID 2283306). In a few lines:
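Compounds screened first at 25 uM in duplicate, with actives followed up in concentration-response; specific radioligand displacement from hybrid neuroglioma/blastoma cell membrane preparations measured by filter scintillation counting after 1 h, normalized to DMSO.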

Test [18] has as its system 5-hydroxytryptamine receptor 2C (pig). Kind of test: NVS_GPCR_p5HT2C: NovaScreen (NVS) G Protein-Coupled Receptor Assay for pig Serotonin, 5-Hydroxytryptamine Receptor 2C (5HT2C) (AID 2283288). In a few lines:
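Radioligand displacement on membranes from pig choroid plexus, detected by filter scintillation counting after 1 h. Tested first at a single 25 uM in duplicate, then in concentration-response for actives; DMSO served as baseline.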

We go through 12 molecules from PubChem BioAssay (EPA / NIEHS).

As a reminder, the AC50 is the concentration at which the activity in the assay is half-maximal.

Values joined by “and” are separate entries in the source; they are usually repeats but may differ in a detail not shown here. Identical values can stand only once. Records with an inconclusive call do not appear. Active and inactive are the calls of the source. How the source made its calls: active means hit-call score of the fitted dose curve at least 0.9, where 1 is the maximum; inconclusive means response in the unintended direction; inactive means score below 0.9.

rat Serotonin, 5-Hydroxytryptamine Receptor 1 (5HT1), Non-Selective Binding, Htr1a (gene 24473), sequence (P19327 whole entry, looked up): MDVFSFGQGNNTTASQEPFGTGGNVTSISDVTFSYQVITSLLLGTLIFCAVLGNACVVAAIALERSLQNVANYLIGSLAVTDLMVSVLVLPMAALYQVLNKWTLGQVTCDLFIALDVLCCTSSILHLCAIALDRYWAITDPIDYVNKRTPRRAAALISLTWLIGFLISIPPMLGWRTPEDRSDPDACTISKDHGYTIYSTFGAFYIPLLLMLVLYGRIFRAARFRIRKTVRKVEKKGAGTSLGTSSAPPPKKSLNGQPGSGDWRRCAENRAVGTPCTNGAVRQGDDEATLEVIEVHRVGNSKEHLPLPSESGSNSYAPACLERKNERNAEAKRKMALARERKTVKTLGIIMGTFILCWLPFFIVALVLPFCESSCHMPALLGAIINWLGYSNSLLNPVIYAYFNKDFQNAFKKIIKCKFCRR
Adra2b (gene 24174), sequence (P19328 whole entry, looked up): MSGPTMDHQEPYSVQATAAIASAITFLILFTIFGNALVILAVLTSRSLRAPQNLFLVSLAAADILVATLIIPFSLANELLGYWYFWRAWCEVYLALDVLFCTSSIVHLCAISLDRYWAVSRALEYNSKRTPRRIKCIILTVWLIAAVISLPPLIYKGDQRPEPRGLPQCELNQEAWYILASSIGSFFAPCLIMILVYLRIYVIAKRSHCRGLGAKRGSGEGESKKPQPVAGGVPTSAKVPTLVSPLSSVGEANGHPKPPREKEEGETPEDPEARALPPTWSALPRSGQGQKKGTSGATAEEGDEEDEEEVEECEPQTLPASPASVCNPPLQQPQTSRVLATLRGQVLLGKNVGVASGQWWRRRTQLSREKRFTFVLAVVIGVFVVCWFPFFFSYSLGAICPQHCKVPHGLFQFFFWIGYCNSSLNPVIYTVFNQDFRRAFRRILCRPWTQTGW
human Opioid Receptor Mu (Opiate Mu), OPRM1 (gene 4988), sequence (P35372 whole entry, looked up): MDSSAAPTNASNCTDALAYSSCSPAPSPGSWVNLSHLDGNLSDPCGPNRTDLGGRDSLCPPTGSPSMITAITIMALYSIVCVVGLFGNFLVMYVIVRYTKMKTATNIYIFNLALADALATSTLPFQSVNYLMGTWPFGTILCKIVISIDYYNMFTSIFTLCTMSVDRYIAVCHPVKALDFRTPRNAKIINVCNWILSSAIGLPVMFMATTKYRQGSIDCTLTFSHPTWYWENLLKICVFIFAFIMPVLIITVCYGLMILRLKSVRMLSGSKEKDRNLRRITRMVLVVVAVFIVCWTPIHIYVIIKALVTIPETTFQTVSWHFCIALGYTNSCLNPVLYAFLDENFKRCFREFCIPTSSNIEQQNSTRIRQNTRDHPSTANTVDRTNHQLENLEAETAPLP
rat Adrenergic, Alpha 1, Non-selective Receptor (Adra1), Adra1a (gene 29412), sequence (P43140 whole entry, looked up): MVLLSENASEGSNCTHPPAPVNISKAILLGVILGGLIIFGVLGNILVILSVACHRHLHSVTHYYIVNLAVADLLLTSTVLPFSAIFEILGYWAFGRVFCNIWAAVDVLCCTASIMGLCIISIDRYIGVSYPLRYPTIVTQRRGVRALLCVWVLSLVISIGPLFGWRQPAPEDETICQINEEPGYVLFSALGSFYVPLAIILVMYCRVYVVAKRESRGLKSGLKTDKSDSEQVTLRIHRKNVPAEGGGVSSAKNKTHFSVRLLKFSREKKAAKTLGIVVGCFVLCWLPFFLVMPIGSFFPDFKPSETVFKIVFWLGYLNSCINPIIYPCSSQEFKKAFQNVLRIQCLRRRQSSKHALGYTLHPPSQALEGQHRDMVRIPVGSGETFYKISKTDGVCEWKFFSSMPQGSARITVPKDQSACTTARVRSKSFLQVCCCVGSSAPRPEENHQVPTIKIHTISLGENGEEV
mouse Cholecystokinin, CCK2 Receptor (CCKB), Cckbr (gene 12426), sequence (P56481 whole entry, looked up): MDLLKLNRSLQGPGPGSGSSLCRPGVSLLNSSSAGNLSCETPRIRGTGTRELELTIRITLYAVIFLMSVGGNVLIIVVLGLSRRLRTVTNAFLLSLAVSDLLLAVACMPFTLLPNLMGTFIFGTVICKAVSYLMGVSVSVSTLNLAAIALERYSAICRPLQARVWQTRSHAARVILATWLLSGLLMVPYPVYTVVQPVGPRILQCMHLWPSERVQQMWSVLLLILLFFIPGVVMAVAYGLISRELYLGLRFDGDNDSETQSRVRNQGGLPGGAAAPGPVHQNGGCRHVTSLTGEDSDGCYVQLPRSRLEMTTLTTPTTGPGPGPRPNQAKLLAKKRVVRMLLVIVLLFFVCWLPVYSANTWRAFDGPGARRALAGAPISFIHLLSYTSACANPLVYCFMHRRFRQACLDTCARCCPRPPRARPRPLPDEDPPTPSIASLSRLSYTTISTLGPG
human Orphanin, Opioid Related Nociceptin Receptor 1 (ORL1), OPRL1 (gene 4987), sequence (P41146 whole entry, looked up): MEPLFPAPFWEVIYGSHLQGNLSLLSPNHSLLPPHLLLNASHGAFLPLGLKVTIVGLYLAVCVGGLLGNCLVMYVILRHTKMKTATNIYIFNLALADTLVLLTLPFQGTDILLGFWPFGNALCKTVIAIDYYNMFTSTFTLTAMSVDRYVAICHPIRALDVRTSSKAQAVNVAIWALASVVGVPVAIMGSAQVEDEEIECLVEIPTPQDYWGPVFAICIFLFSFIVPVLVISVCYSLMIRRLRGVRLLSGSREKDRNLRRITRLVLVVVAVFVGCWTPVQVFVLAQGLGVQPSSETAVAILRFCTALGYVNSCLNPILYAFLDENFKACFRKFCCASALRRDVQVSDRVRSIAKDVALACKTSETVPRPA
rat Serotonin, 5-Hydroxytryptamine Receptor (5HT), Non-Selective Binding, Htr1a (gene 24473), sequence (P19327 whole entry, looked up): as the sequence (P19327 whole entry, looked up) above
rat Adrenergic Receptor, Alpha 2 (Adra2), Non-selective Binding, Adra2a (gene 25083), sequence (P22909 whole entry, looked up): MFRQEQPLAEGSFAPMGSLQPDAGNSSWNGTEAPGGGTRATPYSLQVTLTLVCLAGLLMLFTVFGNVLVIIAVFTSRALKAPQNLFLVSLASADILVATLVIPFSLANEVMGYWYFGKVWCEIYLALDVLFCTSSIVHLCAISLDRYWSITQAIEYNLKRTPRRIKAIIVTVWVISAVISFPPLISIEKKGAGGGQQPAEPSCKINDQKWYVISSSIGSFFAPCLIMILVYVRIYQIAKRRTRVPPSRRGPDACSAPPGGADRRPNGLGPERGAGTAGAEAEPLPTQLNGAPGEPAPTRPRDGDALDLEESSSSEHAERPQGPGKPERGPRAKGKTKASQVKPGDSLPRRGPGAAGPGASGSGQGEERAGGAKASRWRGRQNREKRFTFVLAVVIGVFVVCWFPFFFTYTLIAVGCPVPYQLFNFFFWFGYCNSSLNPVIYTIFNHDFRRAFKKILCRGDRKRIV
mouse Cholecystokinin, CCK1 Receptor (CCKA), Cckar (gene 12425), sequence (O08786 whole entry, looked up): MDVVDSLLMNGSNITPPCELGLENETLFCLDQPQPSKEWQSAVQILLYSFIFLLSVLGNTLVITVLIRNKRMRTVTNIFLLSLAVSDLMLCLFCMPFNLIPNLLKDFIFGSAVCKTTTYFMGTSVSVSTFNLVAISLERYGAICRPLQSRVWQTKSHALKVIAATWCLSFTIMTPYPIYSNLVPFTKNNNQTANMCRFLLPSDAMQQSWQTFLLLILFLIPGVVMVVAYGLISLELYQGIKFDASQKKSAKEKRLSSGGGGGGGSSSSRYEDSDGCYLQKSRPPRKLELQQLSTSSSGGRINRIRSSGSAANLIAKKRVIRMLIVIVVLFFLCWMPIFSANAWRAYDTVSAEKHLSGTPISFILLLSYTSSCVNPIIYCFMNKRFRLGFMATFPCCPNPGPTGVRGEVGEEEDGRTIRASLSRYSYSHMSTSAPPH
guinea pig Bradykinin Receptor B2 (BK2), BDKRB2 (gene 100135486), sequence (O70526 whole entry, looked up): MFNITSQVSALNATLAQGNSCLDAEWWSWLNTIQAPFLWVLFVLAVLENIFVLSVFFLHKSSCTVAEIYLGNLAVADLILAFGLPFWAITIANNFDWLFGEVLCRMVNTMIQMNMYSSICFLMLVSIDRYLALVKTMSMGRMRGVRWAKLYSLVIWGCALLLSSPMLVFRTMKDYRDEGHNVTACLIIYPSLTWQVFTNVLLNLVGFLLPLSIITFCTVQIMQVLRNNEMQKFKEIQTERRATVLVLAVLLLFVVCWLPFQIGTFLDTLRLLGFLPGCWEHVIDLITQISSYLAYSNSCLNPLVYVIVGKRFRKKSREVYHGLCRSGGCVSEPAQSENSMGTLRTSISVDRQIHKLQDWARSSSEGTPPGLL
guinea pig Serotonin, 5-Hydroxytryptamine Receptor 4 (5HT4), HTR4 (gene 100135548), sequence (O70528 whole entry, looked up): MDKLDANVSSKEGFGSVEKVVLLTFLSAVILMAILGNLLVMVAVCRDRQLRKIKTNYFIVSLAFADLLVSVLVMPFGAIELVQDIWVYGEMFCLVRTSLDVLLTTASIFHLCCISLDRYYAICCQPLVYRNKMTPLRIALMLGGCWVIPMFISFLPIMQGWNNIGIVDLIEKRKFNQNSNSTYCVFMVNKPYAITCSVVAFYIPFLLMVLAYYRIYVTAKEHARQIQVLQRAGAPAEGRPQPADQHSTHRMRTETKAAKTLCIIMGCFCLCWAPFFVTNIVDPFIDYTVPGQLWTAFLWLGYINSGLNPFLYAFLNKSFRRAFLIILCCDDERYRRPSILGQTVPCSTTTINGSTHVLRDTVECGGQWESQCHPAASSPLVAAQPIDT

In the case of `C=C(C)C(=O)[O][Sn]([CH2]CCC)([CH2]CCC)[CH2]CCC`, the AC50 was 1.39 µM (active) in test [1]; 0.281 µM (active) in [2]; 18 µM (active) in test [3]; 6.61 µM (active) in test [4]; 6.86 µM (active) in test [5]; 0.653 µM (active) in [6]. For the same molecule, the AC50 in test [7] was 12 µM (active); in [8] it was 2.88 µM (active); in [9] it was 2.78 µM (active); in test [10], 13.8 µM (active); in [11], 13 µM (active); in test [12], 4.59 µM (active). Also, the AC50 in test [13] is 20.5 µM (active); in [14] it was 3.25 µM (active); in [16] it was 25 µM (active); in test [17], 4.13 µM (active); with Adra2b (gene 24174) it was 3.08 µM (active). Further, in test [15], the molecule was called inactive.
On to `Clc1ccc(C2(Cn3cncn3)CC(Br)CO2)c(Cl)c1` (configuration not stated), for which, in test [1], the outcome was inactive.
Take `CCOC(=O)Nc1cccc(OC(=O)Nc2ccccc2)c1`: the half-maximal activity concentration (AC50) in [18] is 20.3 µM (active).
In the case of `O=C(OC1CCCCC1)c1ccccc1C(=O)OC1CCCCC1`, the result in test [6] was inactive.
Consider `Nc1ncc([N+](=O)[O-])s1`, for which the AC50 in test [6] was 17.6 µM (active).
In the case of `O=C(O)C(F)(F)C(F)(F)C(F)(F)C(F)(F)C(F)(F)C(F)(F)C(F)(F)C(F)(F)C(F)(F)C(F)(F)F`, the concentration at half-maximal activity (AC50) in test [6] was 12.4 µM (active).
`COc1cc(-c2ccc(N)c(OC)c2)ccc1N`: the AC50 was 11.8 µM (active) and 12.6 µM (active) in [3]; 15.5 µM (active) with Adra2b (gene 24174). Further, the molecule was classed as inactive in [5].
Consider `O=C(Nc1ccc2[nH]ccc2c1)c1cc2cc(F)ccc2n1Cc1cccc(F)c1`, for which the outcome in [6] and in test [7] was inactive.
Consider `ClC1=C(Cl)[C@]2(Cl)[C@H]3[C@H]([C@H]4C=C[C@H]3C4)[C@@]1(Cl)C2(Cl)Cl`, for which, in [6], the molecule was called inactive.
The same measure, in the same setting: for `CC(C)(C)c1cc(O)ccc1O` the value was “inactive”.
As for `CC(C)(C)CC(C)(C)c1ccc(O)cc1`, the results for the AC50 in test [2] and in test [6] were 12 µM (active) and 16.7 µM (active), respectively. Besides, the outcome in test [8] was inactive.
`CCN1CCC2(CC1)COc1cc3c(cc12)N(C(=O)c1ccc(-c2ccc(-c4nnc(C)o4)cc2C)cc1)CC3`: the call in [3] was inactive. In addition, the AC50 is 12.5 µM (active) in [4]; 11.9 µM (active) in test [5]; 2.96 µM (active) in test [9]; 23.4 µM (active) in [10]; 16.4 µM (active) in [11]; 10.9 µM (active) in test [12]. Also, the AC50 in test [14] was 18.6 µM (active); with Adra2b (gene 24174), 10.1 µM (active).
